Measurements: PubChem BioAssay AID504652 (National Center for Advancing Translational Sciences (NCATS), 2011)
Out of some 360,000 compounds screened, about 11,000 (3.1%) were called active. Cut-off read from the data, not from the text of the source: active = activity change below about -30%; inactive = the rest. The sample as a whole holds a higher share of actives than the screen did.

These compounds were tested against D(1A) dopamine receptor (Homo sapiens) (UniProt P21728) (assay: Antagonist of Human D 1 Dopamine Receptor: qHTS). Details: HEK293 TREx D1 cells, calcium flux, dopamine EC80; at 10 µM; active compounds read low.
From the text: Dopamine receptors (DARs) are involved in the etiology and/or therapy of a number of neuropsychiatric and endocrine disorders. For instance, all receptor-based antiparkinsonian drugs work via stimulating the […] DAR subtype whereas all FDA-approved antipsychotic agents are antagonists of this receptor. […] There are three different types of allosteric modulators that we are seeking, two of which will stimulate or augment receptor signaling, allosteric agonists and potentiators, while the third, allosteric antagonists, will attenuate receptor signaling. The present primary screening assay measures compound antagonism after an EC80 addition of dopamine by tracking calcium flux in a […], inducible Hek293 Trex D1 cell line. NIH Chemical Genomics Center [NCGC] NIH Molecular Libraries Probe Centers Network [MLPCN] MLPCN Grant: NS064831-01 Assay Submitter (PI): David Sibley
Freshly passaged cells are plated in 1536 well black, clear bottom plates at a density of 4000 cells/well in 3 ul of complete media containing 1x tetracycline inducer. After an overnight incubation at 30 C in 5% CO2, cells are loaded with 2 ul of the no wash Calcium Assay Kit (ABD Bioquest) and incubated at room temperature for 30 to 90 minutes. Agonist read: A 10 cycle (1 second/cycle) baseline measurement is taken and then the FDSS online 1536 pintool delivers 23 nl of compound library (as well as dopamine controls) to the plate. The plate is measured for kinetically at 1 cycle/sec for 180 seconds. Following the 180 second read, 1 ul of an EC80 (negative modulation assay) is delivered by an onboard pipette head. Measurements are taken kinetically for an additional 180 seconds.
% is set by controls: 0 for no effect and ±100 for the full control effect.

D(1A) dopamine receptor (Homo sapiens), sequence (P21728 whole entry, looked up): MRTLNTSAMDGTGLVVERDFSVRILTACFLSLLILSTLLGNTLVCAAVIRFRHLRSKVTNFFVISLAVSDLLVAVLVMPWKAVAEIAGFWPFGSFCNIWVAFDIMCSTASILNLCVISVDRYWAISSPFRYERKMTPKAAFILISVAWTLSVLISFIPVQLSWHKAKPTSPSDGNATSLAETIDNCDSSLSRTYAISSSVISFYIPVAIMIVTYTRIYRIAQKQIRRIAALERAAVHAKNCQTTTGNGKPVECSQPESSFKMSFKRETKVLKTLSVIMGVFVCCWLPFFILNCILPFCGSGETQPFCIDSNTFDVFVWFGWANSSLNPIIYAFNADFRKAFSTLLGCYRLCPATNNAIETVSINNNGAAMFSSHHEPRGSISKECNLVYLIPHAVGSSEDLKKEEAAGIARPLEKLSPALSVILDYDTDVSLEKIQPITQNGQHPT

Activity change, negative = inhibition, active:
O=C(CCN1C(=O)[C@H]2CC=CC[C@H]2C1=O)NCc1nc(-c2ccccc2)no1 -34.2%
COc1ccc(NC(=O)C2=CC(c3ccc(OC)c(OC)c3)=NS(=O)(=O)N2C)cc1 -44.8%
COC(=O)c1cc(C(=O)NC(C)C2CC3CCC2C3)cc([N+](=O)[O-])c1 (stereo unspecified) -60.3%
Cc1ccc(CCNC(=O)C2CCN(c3nnc(-n4cccc4CNc4ccc(C)cc4)s3)CC2)cc1 -30%
CCN(CC)CCNc1ncnc2c1cnn2-c1cc(Cl)ccc1C -31%
COc1ccc(C(=O)NC(C)CCc2ccccc2)c(OC)c1 (stereo unspecified) -36.3%

Activity change, negative = inhibition, inactive:
Cc1[nH]n(C)c(=O)c1C(=O)c1c(-c2c(Cl)cccc2Cl)noc1C -9.05%
CCCCOc1ccc(NC(=O)c2cc3c(n(-c4ccc(Cl)cc4)c2=O)CCCC3=O)cc1 1.15%
Cc1ccc(Cl)cc1NC(=O)COC(=O)CC(C)(C)C 4.47%
COc1ccc(/C=C/c2nc(C#N)c(NCc3ccc(F)cc3)o2)cc1OC -16%
Cc1ccc(C(=O)NC2CCN(C#N)CC2)cc1 -16%
Cc1cc(C)cc(NS(=O)(=O)c2ccc3[nH]cc(C(=O)N4CCCCC4)c(=O)c3c2)c1 -3.92%
CCOC(=O)c1cccc(NC(=O)C(Cc2ccccc2)NS(=O)(=O)c2cccc3nsnc23)c1 (stereo unspecified) -3.2%
O=C(O)C1CCN(S(=O)(=O)N2CCOCC2)CC1 0.172%
COc1ccc(-c2c(C)c3ccc(O)c(CN4CCCC4)c3oc2=O)cc1OC 3.24%
COc1ccc(-c2nc3c(c(SCC(=O)Nc4ccc(C(=O)O)cc4)n2)Cc2ccccc2O3)cc1 -4.63%
CCc1ccc(C(=O)CC2(O)C(=O)N(CCc3ccccc3)c3ccc(Br)cc32)cc1 (stereo unspecified) 6.36%
CCN(CC)C(=O)CCC(=O)Nc1ccc(C(=O)OC)cc1 -2.84%
CCOc1ccccc1CNC(=O)C1CCCN(S(=O)(=O)c2ccc3c(ccn3C)c2)C1 (stereo unspecified) -27.8%
O=C(CSc1nnc(C2CC2)n1Cc1ccccc1)Nc1cccnc1Cl 8.52%
Cc1ccc(Cl)cc1NC(=O)C(C)n1nnc2sc(-c3ccccc3)cc2c1=O (stereo unspecified) -1.65%
Cc1ccc2nc(COc3ccccc3NC(=O)Nc3ccc(F)c(Cl)c3)cc(=O)n2c1 -18.5%
COc1ccc(OCc2ccc(-c3nc(C#N)c(N4CCN(c5ccccc5)CC4)o3)o2)cc1 -27.6%
O=C(Nc1ccc(F)cc1F)c1cnn(-c2ccc(F)cc2)c1-n1cccc1 1.78%
Cc1ccc2c(c1)N(CC(=O)NCC1CCCO1)C(=O)CO2 (stereo unspecified) -13.8%
CCOc1cccc(OCCCOc2cccc3cccnc23)c1 7.73%
